Reference: the supplement of paper PMC10498489
The whole screen tested about 2,300 compounds, of which about 330 (14%) showed activity. These entries were drawn from the full list. A number with no mark means an inactive call.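 Rule for the calls: active = median modified Z-score above 1.96; inactive = 1.96 or below.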

These compounds were tested on HepG2 Srxn1-GFP reporter cells (+30 nM CDDO-Me) (assay: Srxn1-GFP intensity median modified Z-score relative to plate median; higher = stronger NRF2 / oxidative stress reporter activation, active = hit call of the paper). Settings: 10 µM; exposure time: 24h.
Summary of the method: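 Compound at 10 μM was applied with an NRF2 activator at 30 nM to HepG2 Srxn1-GFP BAC reporter cells for 24 h, in DMSO at no more than 0.1%, using three replicate 96-well plates seeded at 20,000 cells per well. Fixed, Hoechst-stained cells were imaged confocally and cytoplasmic GFP was scored for each cell, with images under 100 cells left out. The figure reported is the replicate median of the per-plate modified Z-score of GFP intensity. Scaling relied on 1.4826 × median absolute deviation.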

Row | SMILES | Srxn1-GFP intensity median modified Z-score
1 | C#CCCCCCCCCCCCC(O)CC(O)COC(C)=O (configuration not stated) [euspeclibcmpd1372] | 3.35 (active)
2 | CC(=O)CC(c1ccc([N+](=O)[O-])cc1)c1c(O)c2ccccc2oc1=O (configuration not stated) [euspeclibcmpd502] | -0.425
3 | C[C@]12CCC(=O)CC1=CCC1C2C(=O)C[C@@]2(C)C1CC[C@]2(O)C(=O)CO (some centres not stated) [euspeclibcmpd1248] | -0.459
4 | COC(=O)C[C@H]1C(C)(C)C(=O)C2CC3=C(CC[C@]4(C)C3=CC(=O)O[C@H]4c3ccoc3)[C@@]1(C)C2=O [euspeclibcmpd1591] | 0.352
5 | CCCOc1ccc2[nH]c(=NC(=O)OC)[nH]c2c1 [euspeclibcmpd575] | 5.09 (active)
6 | CC(=O)OCC(=O)C1CCC2C3CC=C4C[C@@H](O)CC[C@]4(C)C3CC[C@]12C (some centres not stated) [euspeclibcmpd1443] | 0.217
7 | CN[C@H]1C[C@@H](N)[C@H](O)[C@@H](O[C@@H]2O[C@H](CO)[C@@H]3OC4(O[C@@H]3[C@@H]2O)O[C@H](C(N)CO)[C@H](O)[C@H](O)[C@H]4O)[C@@H]1O (some centres not stated) [euspeclibcmpd1459] | -0.136
8 | CC[C@H]1OC(=O)C[C@@H](O)[C@H](C)[C@@H](O[C@@H]2O[C@H](C)[C@@H](O[C@H]3C[C@@](C)(O)[C@@H](O)[C@H](C)O3)[C@H](N(C)C)[C@H]2O)[C@@H](CC=O)CC(C)C(=O)/C=C/C(C)=C/C1CO[C@@H]1O[C@H](C)[C@@H](O)[C@@H](OC)[C@H]1OC (some centres not stated) [euspeclibcmpd742] | -0.617
9 | CCOc1cc(CC(=O)N[C@@H](CC(C)C)c2ccccc2N2CCCCC2)ccc1C(=O)O [euspeclibcmpd908] | 0.187
10 | CC(C)(C)c1ccc(C(=O)N/N=C/c2ccc([N+](=O)[O-])o2)cc1 | 1.17
11 | OC[C@@H](O)[C@@H](O[C@@H]1O[C@H](CO)[C@H](O)[C@H](O)[C@H]1O)[C@H](O)[C@@H](O)CO [euspeclibcmpd2389] | -0.142
12 | CCOC(=O)C(CCc1ccccc1)NC1CCc2ccccc2N(CC(=O)O)C1=O (configuration not stated) [euspeclibcmpd912] | 3.02 (active)
13 | COc1cc(-c2coc3cc(OC)c(OC)c(OC)c3c2=O)cc(OC)c1OC [euspeclibcmpd1402] | -0.364
14 | NC(=O)CN1CCCCCCC1=O | 0.32
15 | C=C(C)[C@@H]1CC[C@]2(C)CC[C@]3(C)[C@@H](CCC4[C@@]5(C)CC[C@H](OC(C)=O)C(C)(C)C5CC[C@]43C)C12 (some centres not stated) [euspeclibcmpd1452] | -0.35
16 | CON=C(C(=O)NC1C(=O)N2C(C(=O)O)=C(C[N+]3(C)CCCC3)CSC12)c1csc(=N)[nH]1 (configuration not stated) [euspeclibcmpd504] | 35.8 (active)
17 | CCCC[C@@H](CC)COC(=O)c1ccccc1O [euspeclibcmpd865] | -0.26
18 | CC(=O)Nc1ccc(S(=O)(=O)N=c2o[nH]c(C)c2C)cc1 [euspeclibcmpd798] | -0.176
19 | CCNC(=O)CCC(N)C(=O)O (configuration not stated) [euspeclibcmpd2170] | -0.00834
20 | CC1C(=O)O[C@H]2CC34[C@H]5CC(C(C)(C)C)C36C(=O)C(O)O[C@H]6OC4(C(=O)O5)[C@@]12O (some centres not stated) [euspeclibcmpd2300] | -0.422
21 | COC(=O)c1c(C)cc(O)cc1O [euspeclibcmpd2120] | -0.435
22 | Cc1ccccc1-n1cnnc1SCC(=O)c1ccc2c(c1)OCCO2 | 1.22
23 | CN(C)C(N)=NC(=N)N [euspeclibcmpd874] | -0.199
24 | O=C(O)CCc1nc2ccccc2[nH]1 [euspeclibcmpd1271] | -0.404
25 | N=c1[nH]cnc2c1ncn2C1C[C@H](O)[C@@H](CO)O1 (some centres not stated) [euspeclibcmpd2091] | -0.0836
26 | N=C(N)N=C(N)N1CCOCC1 [euspeclibcmpd1191] | -0.583

Row | SMILES | Srxn1-GFP intensity median modified Z-score
27 | O=c1[nH]c(=O)n(C2C[C@@H](O)[C@@H](CO)O2)cc1F (some centres not stated) [euspeclibcmpd516] | 1.56
28 | C=C(CC)C(=O)c1ccc(OCC(=O)O)c(Cl)c1Cl [euspeclibcmpd119] | 14 (active)
29 | OCCN1CCN(CCCN2c3ccccc3Sc3ccc(Cl)cc32)CC1 [euspeclibcmpd640] | -1.43
30 | COC(=O)C[C@H]1C(C)(C)[C@@H](OC(C)=O)C2CC3C4CC(=O)O[C@@H](c5ccoc5)[C@]4(C)CCC3[C@@]1(C)C2=O (some centres not stated) [euspeclibcmpd1596] | 1.31
31 | CC(C)=CC1C(CO)C1(C)C (configuration not stated) [euspeclibcmpd1789] | 2.3 (active)
32 | CC[C@@H]1OC(=O)C[C@@H](O)[C@H](C)[C@@H](O[C@@H]2O[C@H](C)[C@@H](O)[C@H](N(C)C)[C@H]2O)[C@@H](CCN2C[C@H](C)C[C@H](C)C2)CC(C)C(=O)/C=C/C(C)=C\C1CO[C@@H]1O[C@H](C)[C@@H](O)[C@@H](OC)[C@H]1OC (some centres not stated) [euspeclibcmpd704] | 0.22
33 | CC[C@H](CCC(C)[C@H]1CCC2C3CCC4C[C@@H](O)CC[C@]4(C)C3CC[C@@]21C)C(C)C (some centres not stated) [euspeclibcmpd1543] | -0.389
34 | N#C[C@@H]1C[C@@H]2C[C@@H]2N1C(=O)C(N)C12CC3CC(CC(O)(C3)C1)C2 (stereo partly drawn) [euspeclibcmpd1283] | -0.27
35 | CNCc1ccccc1 [euspeclibcmpd1631] | -0.463
36 | CCNC1CN(CCCOC)S(=O)(=O)c2sc(S(N)(=O)=O)cc21 (configuration not stated) [euspeclibcmpd1945] | -0.371
37 | CCCC(C(N)=O)c1ccccc1 (configuration not stated) | 1.53
38 | COc1cc(O)c(C(=O)C=Cc2ccc(OC)c(O)c2)c(OC)c1 [euspeclibcmpd1967] | 23.8 (active)
39 | C=C(C)[C@H]1C=CC(C(=O)O)CC1 (some centres not stated) [euspeclibcmpd1451] | -0.188
40 | CC(=O)OC1=C2C(C)C(O)CC(O)(C(OC(=O)c3ccccc3)C3C4(OC(C)=O)COC4CC(O)C3(C)C1=O)C2(C)C (configuration not stated) [euspeclibcmpd1937] | 0.285
41 | CN(C)CCC=C1c2ccccc2CCc2ccccc21 [euspeclibcmpd21] | 0.287
42 | CC(=O)OCC(=O)[C@@]1(O)CC[C@H]2[C@@H]3CCC4=CC(=O)CC[C@]4(C)[C@H]3C(=O)C[C@]21C | 0.314
43 | CC(C)=CCCC1(C)C=Cc2c(O)c3c(c(CC=C(C)C)c2O1)OC12C(CC4CC1C(C)(C)OC2(C=CC(C)C(=O)O)C4O)C3=O (stereo not drawn) [euspeclibcmpd1941] | 50.9 (active)
44 | CC(=O)Oc1cccc2c1C(=O)c1c(OC(C)=O)cc(C(=O)O)cc1C2=O [euspeclibcmpd1072] | 4.68 (active)
45 | OCCN=CCNc1ccc(NCCNCCO)c2c(O)c3c(O)ccc(O)c3c(O)c12 [euspeclibcmpd568] | -1.55
46 | COC(=O)N=c1[nH]c2ccc(C(=O)c3ccccc3)cc2[nH]1 [euspeclibcmpd378] | 19.3 (active)
47 | CNC(C)[C@@H]1CC[C@@H](N)[C@@H](OC2[C@@H](N)C[C@@H](N)[C@H](OC3OC[C@](C)(O)[C@H](NC)[C@H]3O)[C@H]2O)O1 (some centres not stated) [euspeclibcmpd820] | -0.00227
48 | COC(=O)C[C@H]1C(C)(C)[C@@H](OC(C)=O)C2CC3=C4CC(=O)O[C@@H](c5ccoc5)[C@]4(C)CCC3[C@@]1(C)C2=O (some centres not stated) [euspeclibcmpd1559] | 0.833
49 | CC[C@H](/C=C/C(C)C1CCC2C3CC=C4CC(=O)CC[C@]4(C)C3CC[C@]12C)C(C)C (stereo partly drawn) [euspeclibcmpd1667] | -0.11
50 | CN1CC(=O)N2C(Cc3c([nH]c4ccccc34)[C@H]2c2ccc3c(c2)OCO3)C1=O (some centres not stated) [euspeclibcmpd833] | -0.451
51 | COC1=CC(=O)C(=O)C=C1C=CCc1ccccc1 [euspeclibcmpd1419] | 9.05 (active)
52 | Cc1cc2nc3c(=O)[nH]c(=O)nc-3n(C[C@@H](O)[C@@H](O)[C@@H](O)CO)c2cc1C [euspeclibcmpd751] | -0.238
